Data as given in PubChem BioAssay AID1159580 (chemical genetic matrix, 2015).
The campaign covered roughly 5,500 compounds. About 2,000 (36%) were called active. About 18% were inconclusive and are not listed. Cut-off read from the data, not from the text of the source: active = normalized growth mostly below about 0.91 (no sharp cut-off); inconclusive = no clear call, values can overlap the other calls; inactive = mostly above about 0.92. The list shows a part of the results.

Assay: chemical genetic growth profiling, strain panel (AID 1159580);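 note: tested at 20 µM; growth read once vehicle control cultures reached saturation at 30 °C; 1 = growth at the plate median or of vehicle wells; lower values mean less growth of the strain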
Settings: S. cerevisiae deletion strains, growth OD

Measured: normalized growth

CCN(CC)C(=O)N[C@@H]1C=C2c3cccc4[nH]cc(c34)C[C@H]2N(C)C1
inactive: locus YAL040C, strain CLN3, active compounds read low 1.08 | locus YCL061C, strain MRC1 (second series), active compounds read low 1 | locus YDR363W, strain ESC2, active compounds read low 0.989 | locus YER002W, strain NOP16, active compounds read low 1 | locus YGR078C, strain PAC10, active compounds read low 0.985 | locus YJR075W, strain HOC1, active compounds read low 0.983 | locus YMR263W, strain SAP30, active compounds read low 0.991 | locus YNL153C, strain GIM3, active compounds read low 1.02 | locus YNL175C, strain NOP13, active compounds read low 1.01 | locus YNL197C, strain WHI3, active compounds read low 1 | locus YNL224C, strain SQS1, active compounds read low 0.997 | locus YNL322C, strain KRE1, active compounds read low 0.997 | locus YOR083W, strain WHI5 (second series), active compounds read low 0.992
